This is a sample that favours compounds with a hit; in the whole collection about 4.7% have one here.
ADAM17 inh: inhibitors of human ADAM17; P78536; recombinant ADAM17, EDANS/DABCYL FRET peptide cleavage; inhibition, % at 6.95 µM; hit rate 0.83% among 370,000;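 active means inhibition above the mean of compounds lying between control limits plus 3 SD, set per campaign, cut at about 8.5% in these data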;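 further: 0% = DMSO-only wells as the low control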
rCAG RNA binder: r(CAG) repeat RNA binding. hit rate 1.3% among 370,000. inhibition, % at 3 µM. TO-PRO-1 dye displacement fluorescence;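 active means inhibition above the plate cutoff, the mean of all test compounds on that plate plus 3 SD, cut at about 35% in these data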;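 further: 0% = DMSO alone and 100% = 100 µM mitoxantrone as full dye displacement; higher means more dye released from RNA so lower well fluorescence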
ADAM10 inh: ADAM10 inhibition, QFRET primary screen; O14672; recombinant ADAM10, EDANS/DABCYL FRET peptide cleavage, 3 h; inhibition, % at 7 µM; hit rate 0.62% among 370,000; AID 720582;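 active means inhibition above a per-campaign cutoff equal to the mean of compounds falling between control-based bounds plus 3 SD, cut at about 20% in these data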;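 further: 0% = DMSO wells while the 100% control is not disclosed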
DSG3 Ab inh: inhibitors of pemphigus antibody binding to human desmoglein-3. P32926. DSG3-coupled beads, scFv-anti-DSG3-GFP binding, flow cytometry; hits give low values. binding (percent of control), % at 10 µM. hit rate 0.48% among 310,000;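 active means binding more than 3 SD below its plate's average and above zero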;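 further: hits lower antibody fragment binding to DSG3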
Target sequence (P32926 whole entry, looked up, the tested form may be a part): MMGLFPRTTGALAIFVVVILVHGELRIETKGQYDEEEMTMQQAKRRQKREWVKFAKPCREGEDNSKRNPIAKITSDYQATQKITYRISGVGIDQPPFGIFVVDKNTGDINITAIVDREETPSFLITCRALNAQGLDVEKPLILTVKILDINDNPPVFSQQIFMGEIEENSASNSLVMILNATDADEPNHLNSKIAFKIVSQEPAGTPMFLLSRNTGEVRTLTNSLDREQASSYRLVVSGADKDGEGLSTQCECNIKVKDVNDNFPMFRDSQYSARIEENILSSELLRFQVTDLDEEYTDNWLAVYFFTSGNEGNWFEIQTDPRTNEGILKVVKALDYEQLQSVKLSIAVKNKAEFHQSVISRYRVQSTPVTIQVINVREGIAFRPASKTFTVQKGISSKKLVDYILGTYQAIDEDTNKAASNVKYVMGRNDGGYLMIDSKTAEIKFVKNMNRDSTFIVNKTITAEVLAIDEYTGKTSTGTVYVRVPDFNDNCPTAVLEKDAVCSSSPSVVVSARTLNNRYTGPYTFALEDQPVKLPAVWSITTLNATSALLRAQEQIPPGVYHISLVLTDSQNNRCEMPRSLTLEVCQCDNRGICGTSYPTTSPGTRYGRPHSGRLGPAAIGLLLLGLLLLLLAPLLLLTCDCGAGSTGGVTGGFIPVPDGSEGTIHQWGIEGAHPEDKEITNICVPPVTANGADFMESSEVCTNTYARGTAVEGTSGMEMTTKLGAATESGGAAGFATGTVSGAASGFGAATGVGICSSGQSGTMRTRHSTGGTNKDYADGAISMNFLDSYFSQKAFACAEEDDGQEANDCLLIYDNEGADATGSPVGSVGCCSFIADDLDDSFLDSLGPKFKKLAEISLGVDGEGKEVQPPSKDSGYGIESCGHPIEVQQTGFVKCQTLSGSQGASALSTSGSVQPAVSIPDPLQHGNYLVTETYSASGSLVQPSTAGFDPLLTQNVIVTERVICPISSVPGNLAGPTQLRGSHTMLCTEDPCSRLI
KLK7 zymogen act: proKLK7 (human) activation, primary screen; P49862; purified proKLK7, EDANS-DABCYL substrate fluorescence; 100% is mature enzyme control, 0% vehicle; activation, % at 7 µM; hit rate 0.9% among 370,000; AID 652039;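 active means activation above the mean of all tested compounds plus 3 SD, computed per campaign excluding outliers beyond control limits, cut at about 13% in these data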
MPTP block: inhibitors of mitochondrial permeability transition pore. isolated mouse mitochondria, Ca2+ swelling absorbance, 30 min. hit rate 1.4% among 360,000. AID 602449. inhibition, % at 10 µM;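 active means inhibition of 50% or more, scaled per plate between neutral and stimulator controls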;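 further: 0% = DMSO wells given calcium and 100% = 1 mM EGTA wells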
rCAG bind conf: r(CAG) RNA repeat binding, confirmation | shares compounds with rCAG RNA binder | TO-PRO-1 dye displacement fluorescence | inhibition, % at 3 µM | hit rate 70% among 4,300 | AID 652065;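 active means inhibition above a per-plate cutoff, the mean inhibition of sample wells plus 3 SD, cut at about 35% in these data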;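 further: loss of TO-PRO-1 fluorescence as compound displaces dye from 1x1 AA loop RNA; 0% = DMSO only wells and 100% = 100 µM mitoxantrone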
dCAG dye counter: counter-screen for rCAG RNA binders: DNA CAG dye complex inhibitors; shares compounds with rCAG RNA binder; d(CAG) DNA oligo TO-PRO-1 dye displacement, fluorescence; inhibition, % at 3 µM; hit rate 94% among 4,300;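 active means inhibition above its plate's cutoff, the mean test-well inhibition plus 3 SD, cut at about 4.8% in these data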;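 further: 0% = DNA dye mix with DMSO and 100% = 100 µM mitoxantrone; hits displace the dye from DNA and so lower well fluorescence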
* hit, by the source's call; i = inactive; x = no result shown.

SMILES	ADAM17 inh	rCAG RNA binder	ADAM10 inh	DSG3 Ab inh	KLK7 zymogen act	MPTP block	rCAG bind conf	dCAG dye counter
COC(=O)[C@]12C[C@H](CC(=O)NCc3ccc(C)o3)C(=O)N(Cc3ccco3)C1=C[C@H](COCc1ccccc1)O[C@@H]2C	2.6	6.8	8.2	x	0.3	x	x	x
CC(=O)NN1C(=O)c2ccccc2NC1c1ccoc1 (centres undefined)	-315.6	-0.6	i	96.6	10.5	-0.9	x	x
CCCCOc1ccc(C(=O)N/C(=C/C=C/c2ccccc2)C(=O)O)cc1	-3.8	55.5*	3.6	98.0	0.4	1.4	54.5*	18.7*
CCCCOCC1CN(CCCC)S(=O)(=O)c2c(Oc3ccc(C(C)C)cc3)cccc2O1 (centres undefined)	-2.8	0.7	-2.9	x	0.3	x	x	x
C[C@H]1CN(C(=O)OC(C)(C)C)CCN1c1ccc(N2CC[C@@H](O)C2)c(C#N)c1	-14.5	-0.3	-66.4	x	-0.2	x	x	x
Nc1ccc(CNC(=O)OCC2c3ccccc3-c3ccccc32)cc1	3.2	0.8	5.4	94.3	0.0	-1.2	x	x
CCOC(=O)c1c(NC(=O)C2C3C=CC(C3)C2C(=O)O)sc2c1CC(C)CC2 (centres undefined)	-11.2	48.3*	-21.5	113.0	0.5	-0.3	53.5*	14.4*
O=C(N[C@@H](Cc1ccc(Br)cc1)C(=O)O)OCC1c2ccccc2-c2ccccc21	3.3	39.2*	3.5	103.3	-0.3	-1.1	69.3*	27.5*
COc1ccc(/C=C2\SC(=S)N(NS(=O)(=O)c3ccc(C)cc3)C2=O)c(OC)c1	-1.7	86.6*	0.1	111.5	0.2	4.8	85.3*	57.5*
O=C(CN1C(=O)C(=O)N(C2CCCC2)C1=O)NCCc1ccc(Cl)cc1Cl	-0.8	2.7	-4.4	x	0.7	-1.8	x	x
COc1cccc(-c2nc(-c3ccccc3)c(-c3ccccc3)[nH]2)c1OCC(=O)O	-9.2	64.3*	-17.6	103.7	0.1	3.5	61.4*	19.4*
CC(C)CC1O[C@@H](C)[C@@H]2CN3CCc4c([nH]c5ccccc45)[C@@H]3C[C@@H]2N1C (some centres undefined)	-12.2	0.9	-43.8	x	0.7	x	x	x
COc1cc([C@@H]2CC=C(C(=O)O)[C@H](c3ccccc3)N2S(=O)(=O)c2ccc(C)cc2)cc(OC)c1OC	-4.0	28.2	-0.6	103.3	0.5	0.1	x	x
CCOC(=O)c1ccc(N2N=C(C)/C(=C/C=C/c3ccco3)C2=O)cc1	1.6	8.9	3.8	98.6	0.1	5.7	x	x
COC(=O)[C@]12C[C@H](CC(=O)NCCCCc3ccccc3)C(=O)N(Cc3ccccc3)C1=C[C@H](C(C)(C)C)O[C@@H]2C	4.8	2.0	15.3	x	0.0	x	x	x
CC(=O)c1ccc(OCc2nnn(CC(=O)NS(=O)(=O)Cc3ccccc3)c2-c2ccccc2)cc1	3.0	55.8*	-7.2	x	0.3	0.6	77.8*	41.0*
COc1ccc(C2=NN(c3ccccc3)C(=O)/C2=C\c2ccc(O)c(OC)c2)cc1	2.4	56.6*	8.3	111.7	0.4	15.2	65.9*	28.6*
NC(=O)C1C2C=CC(C2)C1c1ccccc1 (centres undefined)	1.9	-0.1	3.2	117.9	0.0	-1.1	x	x
CCCc1cc(C(=O)N2CCC(n3nccc3NC(=O)c3ccc(OC)cc3)CC2)no1	-1.1	-6.0	4.3	x	0.2	-1.6	x	x
COc1cccc(/C=C2\SC(=S)NC2=O)c1OS(=O)(=O)c1ccc(NC(C)=O)cc1	0.1	69.1*	2.6	100.6	-0.4	23.7	32.4	9.3*
CC(=O)Nc1ccc(S(=O)(=O)Nc2nc3ccccc3nc2Nc2cccc(O)c2)cc1	-6.7	58.6*	-11.6	94.2	0.4	2.0	46.0*	11.8*
CCOc1ccc(Br)cc1S(=O)(=O)Nc1ccc(Cl)c(S(=O)(=O)N(C)C)c1	5.3	35.8*	9.4	121.7	-0.7	13.9	33.9	9.0*
CC(C)c1ccc(NC(=O)Cc2c(C(=O)O)n(C)c3ccccc23)cc1	3.5	50.6*	15.9	102.1	-0.8	0.0	30.9	5.8*
FC(F)(F)c1ccc2c(c1)C1C=CCC1C(c1ccncc1)N2 (centres undefined)	-1.9	44.1*	-7.1	94.8	0.6	2.0	2.7	2.0
O=C1c2ccccc2C(=O)N1c1ncc(Cc2ccc(Cl)cc2)s1	3.9	42.2*	11.9	x	-0.2	1.0	11.7	2.2
SMILES	ADAM17 inh	rCAG RNA binder	ADAM10 inh	DSG3 Ab inh	KLK7 zymogen act	MPTP block	rCAG bind conf	dCAG dye counter
C[C@@H]1CN([C@H](C)CO)C(=O)CCCn2cc(nn2)CO[C@H]1CN(C)C(=O)Oc1ccccc1	-4.8	-2.4	-12.0	x	0.7	x	x	x
O=C(Cc1ccc(Cl)cc1)Nc1cccc(C(=O)Nc2ccccc2C(=O)O)c1	1.1	74.3*	-1.1	93.3	-1.1	0.0	64.0*	24.3*
COc1c(-c2ccc(O)cc2)oc2cc(O)cc(O)c2c1=O	2.5	12.8	0.0	107.3	-0.4	-0.2	x	x
Fc1cccc2sc(Nc3nc4cc5c(cc4s3)OCCO5)nc12	-53.0	10.5	-153.0	102.1	-0.4	5.0	x	x
O=C1Cc2cccc(=O)c(O)c2C(=O)O1	-4.3	5.8	-11.8	97.6	0.2	-1.4	x	x
O=C(NCC1COc2ccccc2O1)c1ccc(NC(=O)c2cccc(F)c2)cc1 (centres undefined)	0.5	1.8	0.0	x	0.1	x	x	x
Cc1ccc(S(=O)(=O)N2[C@@H](c3ccc(Cl)cc3)C(C(=O)O)=C[C@H]2CC2CCCC2)cc1	2.1	76.7*	-3.7	113.6	-0.1	1.9	76.5*	39.5*
COc1ccc(C2CC(=O)C(c3ccc([N+](=O)[O-])cc3)=CN2Cc2ccccc2)cc1 (centres undefined)	0.6	7.9	-8.8	x	-8.8	x	x	x
CN1[C@@H](Cc2ccccc2)COc2cc(F)ccc2S1(=O)=O	-3.9	2.5	-4.3	x	-0.5	x	x	x
O=C(COC(=O)c1cccc(S(=O)(=O)N2CCCC2)c1)Nc1ccc(Cl)cc1	1.5	6.2	1.3	97.2	0.3	0.2	x	x
Cc1ccc(-c2nc3ccc(C)cn3c2Cc2ccccc2C(F)(F)F)cc1	-6.9	35.7*	-17.6	x	0.3	0.5	20.5	4.3
COc1ccccc1N=Cc1c(C)c(C#N)c2[nH]c3ccccc3n2c1=O	-6.5	11.4	-9.6	x	0.0	13.7	x	x
COCCNC(=O)CSc1nc(-c2ccc(OC)c(OC)c2)cc(C(F)(F)F)n1	-18.4	-5.6	-62.9	108.1	4.5	-5.0	x	x
COC(=O)c1ccccc1S(=O)(=O)NC(=O)[C@H]1O[C@@H](n2ccc(=O)[nH]c2=O)[C@H](O)[C@@H]1O	0.7	1.0	-7.1	x	-0.2	x	x	x
CCCNC(=O)CCn1nc(-c2ccc(C)cc2)c2ccccc2c1=O	-2.8	-7.8	-0.7	102.6	-0.2	2.4	x	x
Cc1cc(C(F)(F)F)n(-c2nc(C(=O)NNS(=O)(=O)c3ccccc3)cs2)n1	5.9	21.8	13.1	x	0.1	-1.3	x	x
